Source: PubChem BioAssay
This is a sample that favours compounds with a hit; in the whole collection about 10% have one here.
Insulin prom inh: TRM-6 insulin promoter activity inhibition; TRM-6 cells (human fetal islet line), insulin promoter-eGFP reporter, imaging; reporter expression induced with tamoxifen; inhibition, % at 2 µM; 130,000 tested, 0.9% active; AID 1273;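 active = inhibition above the mean plus 3 SD, with well images judged a real hit on visual review, cut at about 60% in these data, passing the limit was not always enough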
p97 inhibitor: human p97 ATPase inhibition | recombinant p97 ATPase, Kinase-Glo ATP luminescence, 3 h | inhibition, % at 8 µM | 220,000 tested, 0.42% active; in the data active = inhibition above about 15%
Target sequence (P55072 whole entry, looked up): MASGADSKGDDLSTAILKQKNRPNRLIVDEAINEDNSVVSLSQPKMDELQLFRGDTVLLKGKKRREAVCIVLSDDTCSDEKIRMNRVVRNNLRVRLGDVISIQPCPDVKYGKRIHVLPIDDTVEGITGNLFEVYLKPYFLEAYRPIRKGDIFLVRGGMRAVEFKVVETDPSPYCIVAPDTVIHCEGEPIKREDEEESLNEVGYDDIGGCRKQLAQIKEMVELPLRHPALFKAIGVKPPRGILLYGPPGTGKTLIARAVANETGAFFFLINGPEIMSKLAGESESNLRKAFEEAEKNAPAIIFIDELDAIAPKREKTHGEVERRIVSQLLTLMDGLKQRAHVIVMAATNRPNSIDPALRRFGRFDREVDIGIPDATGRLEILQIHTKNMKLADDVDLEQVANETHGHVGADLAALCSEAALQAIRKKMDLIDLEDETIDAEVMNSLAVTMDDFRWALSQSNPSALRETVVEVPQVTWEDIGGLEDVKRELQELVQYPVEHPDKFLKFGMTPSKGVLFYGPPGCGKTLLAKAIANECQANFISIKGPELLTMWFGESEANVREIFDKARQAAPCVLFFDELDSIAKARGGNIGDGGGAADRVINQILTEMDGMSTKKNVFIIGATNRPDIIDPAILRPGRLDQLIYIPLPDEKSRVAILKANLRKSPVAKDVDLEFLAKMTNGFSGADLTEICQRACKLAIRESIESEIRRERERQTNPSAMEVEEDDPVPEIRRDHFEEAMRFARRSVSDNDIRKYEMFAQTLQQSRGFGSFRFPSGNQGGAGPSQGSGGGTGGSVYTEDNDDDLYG
Lmaj promast: reduces viability of Leishmania major promastigotes; AID 1063; 200,000 tested, 9% active; resazurin fluorescence viability; inhibition, % at 10 µM; in the data active = inhibition above about 50%;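 also: promastigotes grown with compound for 44 hours at 28 °C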
PTEN del growth: growth suppressors of cells with PTEN tumor suppressor deletion | HCT116 PTEN-null viability, CellTiter-Glo, 60 h; active compounds read low | 140,000 tested, 1.2% active | viability, % at 10 µM | AID 827;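 active = viability at or below a set limit, 4 SD under the median of all tested compounds, cut at about 3.7% in these data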;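 also: PTEN knockout HCT116 line with beta catenin targeted HCT116 as companion control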
ROMK primary: modulators of human ROMK potassium channel | B-score at 10 µM | 130,000 tested, 2% active | Tet-inducible ROMK, thallium flux fluorescence; actives lie on both sides;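 active = signal ratio slope over the read window, or its plate-corrected B-score, at least 3 SD from the plate mean, either direction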;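 also: B-score of the F/F0 ratio slope over 7 to 12 s after thallium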
bCat KO growth: beta-catenin-lacking colon tumor cell growth suppression. viability, % at 10 µM. 140,000 tested, 1.5% active. HCT116 beta-catenin knockout viability, CellTiter-Glo, 60 h; active compounds read low;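 active = viability at or under a set limit, the compound median less 4 SD, cut at about 6% in these data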
p97 confirm: confirmation of human p97 ATPase inhibitors; AID 1517; recombinant p97 ATPase, Kinase-Glo ATP luminescence; 760 tested, 44% active; inhibition, % at 8 µM; shares compounds with p97 inhibitor;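 active = percent inhibition of p97 ATPase above a set limit, the primary screen's mean plus 3 SD, cut at about 15% in these data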
Numbers stand for hits; - = inactive; . = not tested or not shown.

SMILES	Insulin prom inh	p97 inhibitor	Lmaj promast	PTEN del growth	ROMK primary	bCat KO growth	p97 confirm
CCc1ccc(Nc2ncc3c(n2)CC(C)(C)CC3=O)cc1	.	-	.	.	.	.	.
N#CC1=C(N)Oc2cc(Nc3ccccc3)ccc2C1c1ccncc1 (centres undefined)	-	20	-	-	.	-	33
Cc1ccc(/C=C/C2=Cc3c(sc(NC(=O)CSc4n[nH]c(N)n4)c3C#N)C(C)(C)C2)o1	-	19	-	-	.	-	22
Cc1ccc(S(=O)(=O)N2CCN(c3nccnc3C#N)CC2)cc1	.	-	.	.	.	.	.
COc1cc(/C=C2/SC(=Nc3ccc(O)cc3)NC2=O)ccc1O	.	25	.	.	.	.	31
CC1=Nc2ccccc2/C1=C/c1c(N)n2c(S(=O)(=O)CC(C)C)nsc2nc1=O	-	18	-	.	-	.	39
Cc1ccc(C(=O)NCCN2C3=NC[C@@H](Cc4ccccc4)N3C[C@H]2Cc2ccc(O)cc2)cc1Br	.	20	-	.	.	.	-
Cc1cc(N2CCOCC2)nc2ccc(NC(=O)CCC(=O)N3CCCCC3)cc12	.	-	-	-	.	-	.
Cc1ccc(-c2nc3c(c(=O)c4ccccc4n3C)c(=O)n2Cc2ccco2)cc1	.	48	.	.	-	.	17
COC(=O)c1cc2cc(Cl)ccc2nc1SC	.	-	.	.	.	.	.
C=CC[n+]1c(-c2ccc(OC)cc2)csc1NNC(=O)Nc1ccccc1	-	17	-	-	-	-	-
COc1ccc(C(O)c2nc3ccccc3n2C(C)C)cc1 (centres undefined)	.	-	.	.	.	.	.
COc1ccc(CNS(=O)(=O)c2ccc3c(c2)CCN3C(=O)C2CC2)cc1	-	-	-	-	-	-	.
NC(=S)NNc1cccc2cccnc12	.	16	-	.	-	.	-
CN1CCN(CCCNC(=O)c2cn(C3CCCCC3)c(=O)c3c2c2ccccc2n3C)CC1	-	23	-	-	-	-	-
NC(=O)N/N=C/c1cc(Br)ccc1OC(=O)c1ccccc1	-	16	-	-	-	-	23
OCC1CCCN(C(=S)Nc2ccc(Nc3ccccc3)cc2)C1 (centres undefined)	.	-	-	.	-	.	.
CCOC(=O)C1=C(c2ccccc2)NC(=O)NC1c1ccc(OC)c(OC)c1 (centres undefined)	-	-	-	.	-	.	.
CC(=O)N(/N=C1\Sc2ccccc2C1=O)c1cccc(C)c1	-	15	-	-	.	-	24
CCOc1ccc(NC(=O)CCC(=O)NNC(=O)Nc2ccc(Cl)cc2)cc1	.	-	-	.	-	.	.
CN1CN(C)c2cccc3cccc1c23	-	29	-	-	-	-	-
O=C1/C(=C/c2c[nH]c3ccccc23)CCC/C1=C\c1c[nH]c2ccccc12	.	29	84	-	-	-	23
NC(=O)CC1Nc2cccc3cccc(c23)NC1=O (centres undefined)	.	35	-	-	.	-	-
Cc1csc(NC(=O)CSCC(=O)O)c1-c1nc2ccccc2s1	.	16	.	.	.	.	19
O=C1OCC/C1=C\OCCCO/C=C1\CCOC1=O	.	-	.	.	-	.	.
SMILES	Insulin prom inh	p97 inhibitor	Lmaj promast	PTEN del growth	ROMK primary	bCat KO growth	p97 confirm
O=C1NCCCC2c3cc(O)c4ccccc4c3OC12N1CCCCC1 (centres undefined)	-	34	100	-	-	-	-
COc1cc(OC)cc(C(=O)n2cnnc2N)c1	-	-	-	-	-	-	.
CCOC(=O)N/N=C/c1c(F)cccc1F	-	-	-	-	-	-	.
Cc1[nH]c2ccccc2c1C(=O)COC(=O)c1ccc2c(=O)n3c(nc2c1)CCC3	.	-	-	.	-	.	.
Cc1ccc(C)n1Cc1ccc(C(=O)O)cc1	-	28	-	-	-	-	-
COC(=O)c1ccc(NC(=O)CO/N=C2\CCCc3nonc32)cc1	-	-	-	.	-	.	.
CCOC(=O)c1sc(NC(=O)CSc2nc(C)cc(C)n2)c(C#N)c1C	-	-	-	-	.	-	.
CSc1nc2ccccc2c(=O)n1C1CCOC(C)(C)C1 (centres undefined)	.	-	-	.	-	.	.
CC1(C)CC2(CCCN(CC(O)(c3ccccc3)c3ccccc3)C2)CCO1 (centres undefined)	.	-	.	.	.	.	.
Cc1ccc(C)c(C(C)NC(=O)c2ccc(Br)o2)c1 (centres undefined)	.	-	-	.	.	.	.
O=C(/C=C/c1ccc(F)cc1)NC(=S)Nc1ccccc1C(=O)NC1CCCCC1	-	-	-	-	.	-	.
C=CCn1c(=O)c2ccccc2n2c(SCC(=O)Nc3sc(C(=O)N(CC)CC)c(C)c3C(=O)OCC)nnc12	.	-	-	-	.	-	.
CC1=NN(c2ccc(C)c(C)c2)C(=O)/C1=C/c1ccc2c(c1)n(C)c(=O)n2C	-	25	97	-	-	-	-
COc1ccccc1-c1nnc(Sc2nc([N+](=O)[O-])nn2C)o1	.	16	97	2.4	-	2.1	24
Cc1ccc(Cl)cc1N1CCN(S(=O)(=O)c2cnc[nH]2)CC1	.	-	-	-	.	-	.
O=C(Cc1ccc(Cl)cc1)Nc1ccc(NC(=O)c2cccs2)cc1	-	15	-	.	-	.	-
CC1=Nc2ccccc2/C1=C/c1c(N)n2c(S(=O)(=O)C(C)C)nsc2nc1=O	-	22	-	.	-	.	36
O=C(O)c1ccc(NS(=O)(=O)c2ccc3c(c2)C2C=CCC2C(c2ccccc2F)N3)cc1 (centres undefined)	.	32	-	.	-	.	37
O=C(/C=C/c1ccc([N+](=O)[O-])cc1)NCCN1C(=O)S/C(=C\c2ccc(F)cc2)C1=O	.	-	-	.	-	.	.
NS(=O)(=O)c1ccc(CCNC(=O)CCCn2c(=O)[nH]c3ccc(Br)cc3c2=O)cc1	-	26	-	.	-	.	-
Cc1ccc(C)n1-c1ccc(C(=O)NN)cc1	.	-	-	-	.	-	.
Cc1nc(NC(=O)c2ccccc2)sc1-c1csc(Nc2ccc(C(=O)O)cc2)n1	.	15	.	.	.	.	15
COc1cc2[nH]c(Cl)c([N+](=O)[O-])c2cc1OC	.	17	.	.	.	.	-
N#Cc1cc2ccc(N3CCOCC3)cc2cc1C#N	-	15	99	-	.	-	19
COc1cc(/C=C2/OC(=O)c3cc([N+](=O)[O-])ccc32)cc(OC)c1OC	-	-	-	.	-	.	.
SMILES	Insulin prom inh	p97 inhibitor	Lmaj promast	PTEN del growth	ROMK primary	bCat KO growth	p97 confirm
Cc1cccc(N=C2NC(=O)/C(=C/C=C/c3ccco3)S2)c1C	.	21	-	-	.	-	-
COc1cc2c(cc1OC)CN(C(=O)CSc1nc3[nH]ncc3c(=O)n1-c1ccccc1)CC2	.	20	-	-	.	-	-
O=C(CSc1nc2ccccc2s1)Nc1cc(S(=O)(=O)N2CCOCC2)ccc1O	.	17	-	-	.	-	-
COc1ccccc1Nc1nc(NCc2ccco2)nc(N)c1[N+](=O)[O-]	.	16	.	.	.	.	21
Nc1sc(-c2ccccc2)c(Cc2ccccc2)c1C(=O)O	-	-	-	.	-	.	.
CNC(=S)N1CCN(c2nc3ccccc3s2)CC1	.	-	-	.	-	.	.
Cc1cccc(OCCCC(=O)Nc2ccc(S(N)(=O)=O)cc2)c1	-	17	-	.	-	.	-
CC(NC(=O)Nc1ccc(O)cc1)(C(F)(F)F)C(F)(F)F	-	30	-	-	-	-	-
